About 25,000 (6.9%) of roughly 360,000 compounds were called active. Another 9% or so got no clear call; they are omitted. Calls come from the whole dose curve; as a rule, active = well fitted inhibition curve with a large enough effect; inconclusive = small, poorly fitted or top-dose-only effect; inactive = flat fitted curve, though single readings scatter. The list comes from a sample in which actives are over-represented; it also holds similar structures and randomly drawn compounds. Entries that show only a call come without a potency.
Target: Luciferin 4-monooxygenase (Photinus pyralis) (UniProt P08659)
Sequence (P08659 whole entry, looked up): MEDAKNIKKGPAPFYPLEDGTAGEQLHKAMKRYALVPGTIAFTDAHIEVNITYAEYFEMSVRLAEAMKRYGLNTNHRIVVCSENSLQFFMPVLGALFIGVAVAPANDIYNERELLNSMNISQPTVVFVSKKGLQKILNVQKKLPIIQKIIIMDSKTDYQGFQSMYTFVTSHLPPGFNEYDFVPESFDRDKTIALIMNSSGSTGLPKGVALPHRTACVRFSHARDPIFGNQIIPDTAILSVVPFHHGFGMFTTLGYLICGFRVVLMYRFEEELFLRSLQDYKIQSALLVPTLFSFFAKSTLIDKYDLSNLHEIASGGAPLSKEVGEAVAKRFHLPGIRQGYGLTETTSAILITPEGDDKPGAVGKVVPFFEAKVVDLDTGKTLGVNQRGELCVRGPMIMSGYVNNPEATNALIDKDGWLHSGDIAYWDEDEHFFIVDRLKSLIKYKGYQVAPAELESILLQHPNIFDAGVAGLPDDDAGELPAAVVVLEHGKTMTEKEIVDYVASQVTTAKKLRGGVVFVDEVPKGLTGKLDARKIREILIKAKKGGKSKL
Assay: qHTS profiling assay for firefly luciferase inhibitor/activator using purifed enzyme and Km concentrations of substrates (counterscreen for miR-21 project); note: nearly all actives have a fitted effect of over 55% in size
Details: purified FLuc, luminescence inhibition; series mostly up to 57.5 µM
How it was run: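 Purified P. pyralis luciferase, 10 nM final, with Km-level 10 uM D-luciferin and 10 uM ATP in 50 mM Tris acetate pH 7.5, 10 mM Mg acetate, 0.01% Tween-20, 0.05% BSA; 6-point qHTS titration about 60 µM downward; luminescence read.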
Potency is the fitted concentration of half-maximal effect.

Compound	Potency
COc1cc2c(cc1OC)CN(C(C)C(=O)Nc1cccc(S(=O)(=O)N3CCOCC3)c1)CC2 (centres undefined)	inactive
COc1ccccc1CNC(=O)Cn1nc(C)c2nn(-c3ccc(Cl)cc3)c(C)c2c1=O	inactive
Cc1ccc(NC(=O)c2cc3cc(C)ccc3n2C)cc1	inactive
Cc1cccc(N2CCN(C(=O)c3ccc(Nc4nc5ccccc5n5nnnc45)cc3)CC2)c1C	inactive
O=S(=O)(c1ccc(C2CCCCC2)cc1)N1CCN(c2ccc(Cl)c(Cl)c2)CC1	inactive
Cc1n[nH]c(=O)n1-c1ccc(C(C)C)cc1	inactive
C/C(=N\NC(=O)CC(C)C)c1c(C(F)(F)F)[nH]n(-c2nc3ccccc3s2)c1=O	5.36 µM (active)
Cc1ccc2cc(C#N)c(SCC(=O)NCC3CCCO3)nc2c1C (centres undefined)	inactive
CCN(C(=O)CSc1nnc2ccccn12)C1CCS(=O)(=O)C1 (centres undefined)	inactive
COc1ccc(-n2c(SC)nc3sc4c(c3c2=O)CCN(C(C)=O)C4)cc1	inactive
N=c1oc2ccccc2cc1C(=O)N/N=C/c1ccccc1	1.35 µM (active)
Cc1cccc(C(=O)OCC(=O)Nc2ccc(F)cc2)c1	inactive
Cc1ccc(-c2cn3c(n2)sc2cc(C(=O)NCc4cccs4)ccc23)c(C)c1	inactive
CSCCNCc1cn(-c2ccc(F)cc2F)nc1-c1ccccc1C	inactive
CC1(C)CC(=O)C=C(c2ccc(Cl)c(C(F)(F)F)c2)C1	inactive
O=C(Nc1ccc2oc(-c3ccc4ccccc4c3)nc2c1)c1cccs1	5.36 µM (active)
O=C1CSC(=S)N1c1ccc(O)cc1	inactive
CN1CCN(/N=C2/C(=O)Nc3ccc([N+](=O)[O-])cc32)CC1	inactive
S=C(Nc1ccc(Br)cc1Cl)NC1CCN(Cc2ccccc2)CC1	inactive
CC(=O)N1CCN(c2ccccc2NC(=S)NC(=O)c2cc3ccccc3o2)CC1	inactive
O=C(NCC(=O)N(c1ccccc1)C(C(=O)NCC1CCCO1)c1ccccc1)c1cccs1 (centres undefined)	inactive
Cc1ccc(NNC(=O)C2CCC2)cc1C	inactive
CCc1nn(CC(=O)NCC(C)c2ccccc2)c(=O)c2cc3occc3n12 (centres undefined)	inactive
Cc1nc2ccc(S(=O)(=O)N(C)CC(=O)NC(C)c3ccccc3)cc2s1 (centres undefined)	inactive
Cc1cc(NC(=O)CN2CCCCC2C)nc2c1c(=O)oc1ccccc12 (centres undefined)	inactive

Compound	Potency
COc1ccc2oc(=O)c(C(=O)N3CCCC3)cc2c1	inactive
Clc1ccc(Cc2nnc(-c3cccs3)o2)cc1	19 µM (active)
Cc1ccc(Cl)cc1NC(=O)CSc1nccn1C	inactive
COc1ccc(Nc2ncnc3ccc(Br)cc23)c(OC)c1	26.9 µM (active)
O=C(O)c1ccc(Cn2c(SCc3ccc(F)cc3)nc3ccncc32)cc1	16.9 µM (active)
CCc1ccccc1OCC(=O)Nc1ccc(C)c(S(=O)(=O)N2CCCCCC2)c1	inactive
CN1CCN(c2ccc(NC(=O)c3ccc4c(c3)OCCO4)cc2Cl)CC1	4.78 µM (active)
COc1ccc(-n2cnc3cc(C(=O)NC4CCCC4)ccc32)cc1	inactive
C=C(C)C(=O)Nc1cccc(C(C)=O)c1	inactive
COc1ccc(OCc2cc(C(=O)N3CCCC3)no2)c2ccccc12	9.53 µM (active)
C=CCNC(=O)/C(=C\c1cccc([N+](=O)[O-])c1)NC(=O)c1ccccc1	inactive
Cc1ccc(NC(=O)CCCNC(=O)c2ccc(Cl)cc2)cc1S(=O)(=O)N1CCOCC1	inactive
C/C(N)=C(/C#N)C(=O)COC(=O)c1cc(-c2cccc(Br)c2)nc2ccccc12	inactive
CCS(=O)(=O)N1CCc2cc(C(=O)NCc3ccc(OC)cc3)ccc21	inactive
O=C(Nc1nsc(-c2ccccc2)n1)c1ccncc1	19 µM (active)
CCOC(=O)c1c(C)oc2ccc(N(C(=O)c3ccncc3)S(=O)(=O)c3ccc(CC)cc3)cc12	inactive
COc1ccc(NC(=O)CCC(=O)Nc2cc(OC)c(NC(=O)c3ccco3)cc2OC)c(OC)c1	inactive
Cc1ccc(C(=O)N/C(=C/c2ccco2)C(=O)NCCc2c[nH]c3ccccc23)cc1C	10.7 µM (active)
CCc1ccc(NC(=O)c2cc3c(=O)n(Cc4cccnc4)ccc3nc2C)cc1	inactive
CC(C)(C)c1csc(NC2=NS(=O)(=O)c3ccccc32)n1	1.51 µM (active)
Cc1nc(CN(C)C(=O)CC2C(=O)NCCN2Cc2ccc(F)cc2)cs1 (centres undefined)	inactive
Clc1ccccc1SCc1nc2ccccc2[nH]1	13.5 µM (active)
CCOc1ccc(S(=O)(=O)N(CC(=O)NCCSCc2ccc(C)cc2)c2ccccc2)cc1	inactive
COC(C[C@H](O)CC(=O)COCc1ccccc1)OC	inactive
O=C(CNC(=O)c1cccnc1)N/N=C/c1cc(Br)c(O)c(Br)c1	inactive

Compound	Potency
COc1ccc([C@H]2CC(=O)C=C(/C=C/c3ccccc3)C2)cc1	inactive
CCN(CCCNC(=O)c1c(C)oc2ncn(CC(C)C)c(=O)c12)Cc1ccccc1	inactive
COCCNc1ncnc2c1c(-c1ccccc1)cn2-c1ccc(C)c(Cl)c1	inactive
N#CCC(=O)N/N=C/c1cn(Cc2ccc3ccccc3c2)c2ccccc12	inactive
CN(c1ccccc1)S(=O)(=O)c1cccc(NC(=O)Cc2c(F)cccc2Cl)c1	inactive
CC1(C)O[C@@H]2[C@H](O1)[C@@H](COS(=O)(=O)O)O[C@H]2n1cnc2c(=O)[nH]cnc21	inactive
O=C(Nc1cccc(Cl)c1)C1CCCN(c2cnccn2)C1 (centres undefined)	inactive
CC(C)(C)c1ccc(C(=O)NCC(c2ccc(Cl)cc2)N2CCOCC2)cc1 (centres undefined)	inactive
COc1ccc(Cl)cc1NC(=O)CN(C)CC(=O)Nc1ccc2c(c1)OCO2	inactive
NS(=O)(=O)c1ccc(NC(=O)COC(=O)c2cc3ccccc3oc2=O)cc1	inactive
Cc1ccccc1CSc1nnc(CCCCCNC(=O)OC(C)(C)C)o1	inactive
CC1(C)Cc2ccccc2/C(=C/C(=O)c2ccccc2)N1	inactive
COc1ccc(N(CCC(=O)NCCc2ccccc2)S(=O)(=O)c2ccc(C)cc2C)cc1	inactive
CC(C)c1ccc(NC(=O)COC(=O)c2ccc(CN3CCCC3=O)cc2)cc1	inactive
CC1CCCC(C)N1C(=O)CSc1nnnn1C1CCCC1 (centres undefined)	inactive
COC(=O)c1cnc(Nc2cc(C)ccc2OC)c2ccccc12	inactive
O=C(Nc1ccccc1)N1CCN(C(=O)Nc2ccccc2)CC1	inactive
N#Cc1ccc(CSc2nnc3ccccn23)cc1	inactive
CCN(C(=O)CSc1nnc(-c2ccc(OC(F)F)cc2)n1N)C1CCS(=O)(=O)C1 (centres undefined)	inactive
CCN1C(=S)N[C@@H](c2cccc(C(F)(F)F)c2)C(C(=O)OC)=C1C	inactive
Cn1c(=O)n(C)c2cc(/C=N/NC(=O)c3cccc(Br)c3)ccc21	inactive
COc1ccc2nc(NC(=O)c3ccc(Br)s3)sc2c1	3.01 µM (active)
Cc1ccc(-n2c(SCC(=O)NCc3ccc4c(c3)OCO4)nnc2-c2cccnc2)c(C)c1	inactive
COc1ccc(CNC(=O)CS(=O)Cc2nc(-c3cccc(C)c3)oc2C)cc1 (centres undefined)	inactive
Cc1ccc(C(=O)Nc2nnc(C3=COCCO3)o2)cc1C	inactive

Compound	Potency
Cc1ccccc1-c1cc(C(=O)NCC2CC2)n(CC2CC(c3cccnc3)=NO2)n1 (centres undefined)	inactive
CCOC(=O)/C=c1\s/c(=C\c2ccc(C#N)cc2)c(=O)n1CC(=O)Nc1cccc(C)c1C	inactive
Cc1ccc(-n2c(CNc3ccc(F)cc3)nnc2SCC(=O)N2CCOCC2)cc1	inactive
CN(c1ccccc1)S(=O)(=O)c1ccc(C(=O)NCCc2ccccc2)cc1	inactive
Cc1ccc(-c2cnc(NCc3ccc(C(C)C)cc3)n2C)cc1	inactive
Cc1ccc2c(=O)c(C(=O)c3cccc(Cl)c3)cn(CC(=O)NCc3ccccc3)c2n1	inactive
CCC(=O)N1CCc2cc(Br)cc(S(=O)(=O)NCc3ccc(Cl)cc3)c21	inactive
O=C(CN1CCN(S(=O)(=O)c2cccc(Cl)c2)CC1)N1CCCCC1	inactive
Cc1ccccc1OCC(=O)Nc1nnc(S(=O)(=O)N2CCCC2)s1	inactive
CCCCc1ccc(NC(=S)NCCCN2CCOCC2)cc1	inactive
C=CCn1c(C)cc(C(=O)CN2C(=O)c3ccccc3C2=O)c1C	1.51 µM (active)
COc1cc2nc(SCc3ccc(F)cc3)n3nc(CCn4c(C)nc5ccccc54)nc3c2cc1OC	inactive
CCC(=O)c1ccc(OCC(=O)N(CC)CC2COc3ccccc3O2)cc1 (centres undefined)	inactive
CN(C)c1ccnc2sc(C(=O)c3ccccc3)c(N)c12	5.36 µM (active)
O=S(=O)(c1ccc2nc(NCc3ccccc3Cl)ccc2c1)N1CCCCC1	inactive
CC(=O)Nc1ccc(S(=O)(=O)NC2(C(F)(F)F)C(=O)NC(C)=C2C#N)cc1 (centres undefined)	inactive
O=C(Nc1cccn(Cc2ccccc2Cl)c1=O)NC1CCCCC1	21.3 µM (active)
CN(C(=O)CN1C(=O)S/C(=C\c2ccccc2F)C1=O)C1CCS(=O)(=O)C1 (centres undefined)	inactive
O=C1C=C(c2cccc(Cl)c2)C[C@@H](c2ccc(F)cc2)C1	inactive
Oc1oc(-c2ccccc2Br)nc1/C=N/c1ccccn1	7.57 µM (active)
O=C(NCc1cn2ccsc2n1)Nc1cccc(Cl)c1	inactive
CC(C)(C)N1CC(c2nc3ccccc3n2Cc2ccc(F)cc2)CC1=O (centres undefined)	inactive
C=CCn1c(SCC(N)=O)nnc1-c1cc2c(s1)CCC(CC)C2 (centres undefined)	7.57 µM (active)
Cc1nc(Cl)c(C#N)c2c1CCCC2	inactive

From PubChem BioAssay AID588342 (National Center for Advancing Translational Sciences (NCATS), 2011)
